Bioassay records: PubChem, National Center for Advancing Translational Sciences (NCATS)
ALDH1A1 inh = qHTS Assay for Inhibitors of Aldehyde Dehydrogenase 1 (ALDH1A1) | Aldehyde dehydrogenase 1A1 (Homo sapiens), P00352 | Purified ALDH1A1, NADH fluorescence, propionaldehyde substrate | Potency, µM (series often up to 75.3 µM), inactives show at the highest dose activity, negative = inhibition, actives largely listed as inhibitors | actives 7.3% (n = 220,000) | AID 1030, 2008;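 note: potency is the fitted concentration of half-maximal effect; plate controls were no enzyme wells and a reference inhibitor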
IMPase cell inh = qHTS Assay for Identifying the Cell-Membrane Permeable IMPase Inhibitors | 120,000 tested, under 10 active | inhibition (IP1 accumulation), % at 46.1 µM | CHO-M1 cells, IP1 accumulation, HTRF TR-FRET ratio | Inositol monophosphatase 1 (Rattus norvegicus), P97697 | AID 901, 2007; active = well fitted curve in the direction sought with a large enough effect in the signal ratio, not every such curve was filed as active; inconclusive = small, poorly fitted or top-dose-only effect, or a change in a side signal; inactive = no such curve, though single readings can be large or run the other way; the % refers to the signal ratio;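 note: cells stimulated with carbachol in lithium chloride buffer; plate controls were DMSO basal wells for no effect and reference inhibitor wells for full effect; higher means more IMPase inhibition seen as more IP1 and lower FRET ratio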
Target sequence (P97697 whole entry, looked up): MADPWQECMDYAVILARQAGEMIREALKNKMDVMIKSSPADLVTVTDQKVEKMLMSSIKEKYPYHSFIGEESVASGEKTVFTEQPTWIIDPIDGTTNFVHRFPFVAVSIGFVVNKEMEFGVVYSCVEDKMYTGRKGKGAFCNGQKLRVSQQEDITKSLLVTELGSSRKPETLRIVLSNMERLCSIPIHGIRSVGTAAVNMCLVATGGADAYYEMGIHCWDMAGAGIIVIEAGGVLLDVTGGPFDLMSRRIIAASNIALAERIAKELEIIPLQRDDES
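Measured: the HTRF emission ratio (665/620 nm) plus the 620 nm donor channel, each fitted to the Hill equation to give AC50. Cells were CHO-M1 given compounds up to 46 uM and a 30 min carbachol stimulation at 37C.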
HPGD inh = qHTS Assay for Inhibitors of HPGD (15-Hydroxyprostaglandin Dehydrogenase); purified HPGD, NADH fluorescence kinetic, PGE2 substrate; 15-hydroxyprostaglandin dehydrogenase [NAD(+)] (Homo sapiens), P15428; Potency, µM, for inactives: top-dose activity change, negative = inhibition, actives largely listed as inhibitors; actives 4.3% (n = 150,000); AID 894, 2007; note: potency is the fitted concentration of half-maximal effect
Target sequence (P15428 whole entry, looked up): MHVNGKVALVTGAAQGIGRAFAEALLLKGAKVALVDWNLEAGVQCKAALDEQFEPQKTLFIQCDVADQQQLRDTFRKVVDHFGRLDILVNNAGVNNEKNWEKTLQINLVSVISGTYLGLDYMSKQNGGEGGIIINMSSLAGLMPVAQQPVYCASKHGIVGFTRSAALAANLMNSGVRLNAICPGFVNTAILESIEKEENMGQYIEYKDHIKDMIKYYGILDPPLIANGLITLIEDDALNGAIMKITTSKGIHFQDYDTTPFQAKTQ
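20 nM HPGD preincubated 15 min at room temperature with compound in 50 mM Tris-HCl pH 8, 0.01% Tween 20. Started with 1 mM NAD+ and 30 uM prostaglandin E2; NADH fluorescence (360/450 nm) read 5 times over 30-s intervals, last minus first.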
ALOX12 inhib = qHTS Assay for Inhibitors of 12-hLO (12-human lipoxygenase); actives 0.12% (n = 150,000); purified 12-hLO, xylenol orange hydroperoxide absorbance; Polyunsaturated fatty acid lipoxygenase ALOX12 (Homo sapiens), P18054; Potency, µM (series often up to 57.1 µM), for the others: at the top dose activity change, negative = inhibition, most hits filed as inhibitors; active = well fitted curve in the direction sought with a large enough effect; inconclusive = small, poorly fitted or top-dose-only effect, or another doubt; inactive = no such curve, though single readings can be large; an effect the other way counts as inactive or inconclusive; note: potency is the fitted concentration of half-maximal effect; nearly all actives have a fitted effect of over 55% in size
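Purified human 12hLO (150 nM final) was preincubated with compounds for 15 min at room temperature in 25 mM Hepes pH 7.0, 0.01% Triton X-100, then reacted with 40 uM arachidonic acid for 30 min. Hydroperoxide was detected with ferrous iron/xylenol orange.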
PNC assembly inh = High Content Assay for Compounds that inhibit the Assembly of the Perinucleolar Compartment; PC3M PTB-GFP, PNC prevalence imaging, 16 h; hits give low values; activity change (PNC), negative = inhibition, % at 10 µM; actives 3.1% (n = 140,000); AID 2417, 2010;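 active = readout at or below -70, meaning at least 70% loss of cells showing the perinucleolar compartment, a nuclear body marking cancer cells; inconclusive = readout between -30 and a set limit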;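 note: plate controls were DMSO wells for no effect and camptothecin positive control wells for full effect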
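PC3M cells stably expressing PTB-GFP, 750–1000 cells/well, treated 16 h at 37 °C with compound (23 nl of library stock), in duplicate. After paraformaldehyde fixation and Hoechst stain, imaged at 20x; PNC prevalence scored by image analysis.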
IMPase Li inh = qHTS Assay for Identifying the Cell-Membrane Permeable IMPase Inhibitors: Potentiation with Lithium. CHO-M1 cells, IP1 TR-FRET (IP-One), carbachol + lithium. Potency, µM (series often up to 59.4 µM), inactives show at the top dose activity, negative = IMPase inhibition, usual class: inhibitors. actives 0.35% (n = 210,000); active = well fitted curve in the direction sought with a large enough effect; inconclusive = small, poorly fitted or top-dose-only effect, or another doubt; inactive = no such curve, though single readings can be large; an effect the other way counts as inactive or inconclusive;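 note: IP1 builds up when IMPase is blocked and the TR-FRET signal falls; potency is the fitted concentration of half-maximal effect; plate controls were basal vehicle for no effect and high inhibitor control for full effect; nearly all actives have a fitted effect of over 50% in size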
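Steps: plate 2000 CHO-M1 cells per well and culture 16–30 h; add compound and lithium; incubate 30 min, 37C; add d2-IP1 tracer and Eu cryptate anti-IP1 antibody in lysis buffer; read after 10 min at room temperature.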
An asterisk follows results filed as active; ? = inconclusive; · = no result shown; [ ] = another dose, or the depositor's remark. This is a sample that favours compounds with a hit; in the whole collection about 11% have one here. Unless noted, calls come from the whole dose curve; as a rule, active = well fitted inhibition curve with a large enough effect (not every such curve was filed as active); inconclusive = small, poorly fitted or top-dose-only effect, or another doubt; inactive = no such curve, though single readings can be large or run the other way. Unless noted, % is set by controls: 0 for no effect and ±100 for the full control effect.

SMILES	ALDH1A1 inh	IMPase cell inh	HPGD inh	ALOX12 inhib	PNC assembly inh	IMPase Li inh
O=C(NCCC1=CCCCC1)C1CCN(S(=O)(=O)c2cccs2)CC1	13µM*	-3	-2%	-7%	?	15%[38.3 µM]
Cc1ccc(C)c2nc(SCC(=O)NCc3cccs3)c(C#N)cc12	?	0	?	10%	-6	5µM*
COc1ccc2[nH]cc(C=O)c2c1	?	6	-27%	2%	53	-7%[38.3 µM]
Cc1nnc(N(Cc2ccccc2)C(=O)c2cnccn2)s1	5%	1	1%	-2%	-88*	5%[38.3 µM]
CC1CCC2CC1C2(C)C (stereo not drawn)	-3%	·	-4%	1%	·	-16%
CC(=O)OC1CC2C(C)(C)C(=O)[C@@H]3OC3[C@@]2(C)C2CC[C@]3(C)C(=CC(=O)OC3c3ccoc3)[C@]12C (stereo partly drawn)	-2%	·	-2%	5%	·	0%
CC(=O)Oc1cccc(N2C(=O)C3C(C2=O)C2C=CC3C23CC3)c1 (stereo not drawn)	20µM*	-3	-14%	-4%	-7	-7%[38.3 µM]
c1ccc(CCCNc2nnnc3ccccc23)cc1	-3%[13.5 µM]	·	-5%	0%[11.4 µM]	·	0%
O=C(O)Cc1sc(-c2ccc(Cl)cc2)nc1-c1ccccc1	?	-16	?	4%	21	?
Cc1cc(C)c2c(=O)[nH]c(SCC(=O)N3CCCCC3)nc2n1	?	-14	?	-1%	26	-9%[38.3 µM]
COc1ccc(S(=O)(=O)N(CC(=O)NCCSc2ccccc2)c2ccc(C)cc2)cc1	·	-1	·	·	·	·
CCOC(=O)/C=C/C(=O)Nc1ccc(S(=O)(=O)Nc2c(C)cc(C)cc2C)cc1	13µM*	·	-5%	-1%	66	16%
Cc1cc(C2=NNC(=NC3CC3)SC2)c(C)n1-c1ccccc1	3.5µM*	3	-13%	-4%	-7	12%
Cc1c(C(=O)O)cccc1-c1ccc(/C=C2/NC(=O)N(c3ccccc3)C2=O)o1	5.6µM*	·	·	·	·	4%
COc1ccccc1NC(=O)CSc1nnnn1-c1ccc(C)cc1	6%	?	-4%	6%	?	-5%
COc1ccc(C=NCC2COc3ccccc3O2)cc1OC (stereo not drawn)	?	-3	-19%	-1%	49	10%[38.3 µM]
c1ccc(-n2nnc3cnccc32)cc1	1.3µM*	-6	-28%	-5%	?	3%[38.3 µM]
O=C(c1ccco1)N1CCC2(CC1)CN(Cc1cc(C(F)(F)F)cc(C(F)(F)F)c1)C2	?	·	0%	-5%	·	?
C1=C(c2ccc(-c3ccccc3)cc2)Nc2ncnn2C1c1ccco1 (stereo not drawn)	?	-22	-24%	-8%	-17	-1%[38.3 µM]
CCCN1C(=O)SC(CC(=O)Nc2ccccc2C)C1=O (stereo not drawn)	10µM*	-4	-3%	2%	47	16%
Cc1ccc(-c2cc(C(=O)Oc3ccccc3)c3cc(C)ccc3n2)cc1	·	12	·	·	·	·
O=[N+]([O-])c1cccc(C2=N[C@@H](Cc3ccccc3)CO2)c1	?	·	-14%	-2%[0.00818 µM]	·	-6%
CCN(CC)S(=O)(=O)c1ccc(S(=O)(=O)N(CC(=O)Nc2ccccc2)Cc2ccco2)cc1	8.9µM*	4	-5%	-2%	-19	16%
CC(C)c1ccc2oc(-c3cccc(NC(=O)c4ccc5c(c4)OCCO5)c3)nc2c1	·	-4	·	·	·	·
O=C(NCc1ccco1)c1ccccc1Br	9%	-7	2µM*	1%	?	-4%[38.3 µM]
SMILES	ALDH1A1 inh	IMPase cell inh	HPGD inh	ALOX12 inhib	PNC assembly inh	IMPase Li inh
COC(=O)/C(=C1/Oc2cc(C)oc(=O)c2S1)C(F)(F)F	0%	-3	7.9µM*	-1%	-100*	-21%
Cn1ncc(S(=O)(=O)Cc2ccccc2)c(Cl)c1=O	1.1µM*	·	·	·	·	·
O=C(O)[C@@H](c1ccccc1)[C@@H](C(=O)O)c1ccccc1	-1%[13.5 µM]	·	-6%	0%[11.4 µM]	·	3%
Cc1ccc(S(=O)(=O)N2CCOCC2)cc1NC(=O)CN1CCN(c2ccc(O)cc2)CC1	?	·	5%	-5%	41	3%
Cc1cc(C)nc(NS(=O)(=O)c2ccc(NC(=O)CN3C(=O)c4ccccc4C3=O)cc2)n1	6%	-3	-6%	9%	-92*	15%[38.3 µM]
COc1cc(OC)c(C2CC(=O)N3CN(c4ccccc4)CSC3=C2C#N)cc1OC (stereo not drawn)	8.9µM*	-4	10µM*	-22%	12	-3%[38.3 µM]
CCOC(=O)C1=C(C)C(c2cccc(Oc3ccccc3)c2)NC(=S)N1 (stereo not drawn)	0.56µM*	·	-10%	?	-12	15%
Cc1sc(NC(=O)c2ccc(=O)n(C)n2)nc1-c1ccccc1	28µM*	·	·	·	·	-12%
Cc1ccc(S(=O)(=O)Nc2cc(C)nn2-c2ccccc2)cc1	25µM*	1	-7%	-9%	-10	-13%[38.3 µM]
CO[C@H]1COC(=O)[C@H](C)NC(=O)C/C=C\[C@@H](C)[C@H](OC)COC(=O)[C@@H](OCc2ccccc2)/C=C\[C@@H]1C	5%[13.5 µM]	·	·	·	·	·
O=C(O)CCCCCn1c(SCC(=O)Nc2ccc(F)cc2)nc2ccsc2c1=O	1%	·	·	·	·	9%
O=C1c2ccccc2C(=O)N1CCCCN(C(=O)c1cc([N+](=O)[O-])cc([N+](=O)[O-])c1)c1ccc(Cl)cc1	1.4µM*	·	-7%	3%	-27	4%
O=C(NC1CCCCC1)NC1CCN(S(=O)(=O)Cc2ccccc2)CC1	4%	-5	2%	-3%	-10	9%[38.3 µM]
COC(=O)c1cc(=O)nc2sc(-c3ccccc3)nn12	?	5	-17%	-4%	-22	-15%[38.3 µM]
Cc1noc(NS(=O)(=O)c2ccc(NC(=O)CSc3nc4c(cc3C#N)CCC4)cc2)c1C	?	-3	32µM*	-4%	-1	4%
CCOC(=O)c1cc(-c2ccc(C)cc2)n(CCC(=O)NCCCOC)c1C	4%	-1	-28%	2%	-18	25%[38.3 µM]
O=c1cc(O)nc(-c2ccccc2)s1	0.79µM*	·	·	·	·	-1%
CCN(CC(=O)NC1CCCC1)S(=O)(=O)c1ccc(C)cc1	-1%	3	-13%	-3%	?	20%[38.3 µM]
